Data: PubChem BioAssay (NCATS)
Inconclusive results are not listed. Unmarked numbers belong to inactive results. The source made the active and inactive calls. Calls come from the whole dose curve; as a rule, active = well fitted cell-killing curve with a large enough effect; inconclusive = small, poorly fitted or top-dose-only effect, or effect the other way; inactive = no such curve, though single readings can be large or run the other way.

Experiment: Quantitative High-Throughput drug screen in 47 multiple myeloma cell lines against the NCATS MIPE library collection: INA6_PLB cell viability assay (AID 1918965; note: nearly all actives have a fitted effect of over 55% in size)
Details: INA6 myeloma viability, CellTiter-Glo ATP luminescence, 48 h; series mostly up to 45.8 µM; viability (% of control): at the top concentration
Outline: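 Steps: seed 500 cells per well; pin-transfer MIPE 4.0 library; incubate 48 h at 37C, 5% CO2, humidified; add CellTiter-Glo, 5 min room temperature; read luminescence.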
Potency is the fitted concentration of half-maximal effect.

**Q.** With C[C@@H]1CN(Cc2ccc(F)cc2)[C@@H](C)CN1C(=O)c1cc2c(C(=O)C(=O)N(C)C)cn(C)c2cc1Cl as the compound, how does the Potency read?
**A.** 20.9 µM (active)

**Q.** For CC[C@H](Nc1ncnc2nc[nH]c12)c1nc2cccc(F)c2c(=O)n1-c1ccccc1, which Potency is on record?
**A.** 13.2 µM (active)

**Q.** Which Potency does the source give for Cc1ccc(NC(=O)c2cccc(C(C)(C)C#N)c2)cc1Nc1ccc2ncn(C)c(=O)c2c1 here?
**A.** 14.8 µM (active)

**Q.** With CO[C@@H]1[C@H](N(C)C(=O)c2ccccc2)C[C@H]2O[C@]1(C)n1c3ccccc3c3c4c(c5c6ccccc6n2c5c31)C(=O)NC4 as the compound, how does the Potency read?
**A.** 0.132 µM (active)

**Q.** For COc1cccc2cc(-c3nc(C4CCC(C(=O)O)CC4)n4ncnc(N)c34)[nH]c12 (configuration not stated), which Potency is on record?
**A.** 1.48 µM (active)

**Q.** For CCOc1ccc(Cc2cc([C@@H]3O[C@H](CO)[C@@H](O)[C@H](O)[C@@H]3O)ccc2Cl)cc1, which “viability (% of control)” value is on record?
**A.** 132%

**Q.** For COc1ccccc1[C@H](c1cccc2ccccc12)[C@@](C)(C#N)C(=O)N1CCC(c2cccc(C(F)(F)F)c2)CC1, which Potency is on record?
**A.** 1.87 µM (active)

**Q.** For CCCCNc1cc(C(=O)O)cc(S(N)(=O)=O)c1Oc1ccccc1, which “viability (% of control)” value is on record?
**A.** 160%

**Q.** For CS(=O)(=O)c1cccc(CNc2nc(Nc3ccc4c(c3)CCC(=O)N4)ncc2C(F)(F)F)c1, which Potency is on record?
**A.** 11.8 µM (active)

**Q.** For CCCS(=O)(=O)Nc1ccc(F)c(C(=O)c2c[nH]c3ncc(-c4ccc(Cl)cc4)cc23)c1F, which Potency is on record?
**A.** 8.33 µM (active)

**Q.** Which Potency does the source give for COc1ccc(COc2cc3oc(=O)c4cc(C(C)O)ccc4c3cc2OC)cc1 (configuration not stated) here?
**A.** 18.7 µM (active)

**Q.** For O=C1CCCC2=C1C(c1[nH]ncc1Cl)N=C(Nc1nc3ccccc3o1)N2 (configuration not stated), which Potency is on record?
**A.** 5.9 µM (active)

**Q.** With O=C(O)[C@@H](c1ccc(OCc2ccc3ccccc3n2)cc1)C1CCCC1 as the compound, how does the “viability (% of control)” value read?
**A.** 121%

**Q.** With CCn1c(-c2nonc2N)nc2c(C#CC(C)(C)O)ncc(OC[C@H]3CCCNC3)c21 as the compound, how does the Potency read?
**A.** 4.18 µM (active)

**Q.** With N#CC[C@H](C1CCCC1)n1cc(-c2ncnc3[nH]ccc23)cn1 as the compound, how does the Potency read?
**A.** 0.372 µM (active)

**Q.** Which “viability (% of control)” value does the source give for Nc1nc2ccc(OC(F)(F)F)cc2s1 here?
**A.** 139%

**Q.** For COc1cc2nccc(Oc3ccc(NC(=O)NC4CC4)c(Cl)c3)c2cc1C(N)=O, which Potency is on record?
**A.** 16.6 µM (active)

**Q.** For O=C(Nc1cccnc1)N1CCC(Cc2cccc(Oc3ccc(C(F)(F)F)cn3)c2)CC1, which Potency is on record?
**A.** 11.8 µM (active)

**Q.** For C1COC(NC(C2CC2)C2CC2)=N1, which Potency is on record?
**A.** 9.35 µM (active)

**Q.** Which Potency does the source give for S=C(NCc1ccc2c(c1)OCO2)N1CCN(c2ncnc3c2oc2ccccc23)CC1 here?
**A.** 1.08 µM (active)

**Q.** For CCC(C)n1ncn(-c2ccc(N3CCN(c4ccc(OC[C@H]5CO[C@](Cn6cncn6)(c6ccc(Cl)cc6Cl)O5)cc4)CC3)cc2)c1=O (some centres not stated), which “viability (% of control)” value is on record?
**A.** 148%

**Q.** Which Potency does the source give for COc1ccc2c3n(c(=NC(=O)c4cccnc4)nc2c1OC)CCN3 here?
**A.** 23.5 µM (active)

**Q.** With COc1ccc(-c2ccc3c(N4CCOC[C@H]4C)nc(N4CCOC[C@H]4C)nc3n2)cc1CO as the compound, how does the Potency read?
**A.** 0.0372 µM (active)

**Q.** With Cc1cc2c(C(C)C)c(O)c(O)c(C=O)c2c(O)c1-c1c(C)cc2c(C(C)C)c(O)c(O)c(C=O)c2c1O as the compound, how does the Potency read?
**A.** 9.35 µM (active)

**Q.** For COc1ccccc1-c1cccc(-c2c(O)c3cc(C#N)c(Cl)cc3[nH]c2=O)c1, which “viability (% of control)” value is on record?
**A.** 122% [at 92.2 µM]

**Q.** Which Potency does the source give for COc1c(Cl)cc2c([nH]c3cnccc32)c1NC(=O)c1cccnc1C here?
**A.** 2.96 µM (active)

**Q.** Which Potency does the source give for CNCc1ccc(-c2[nH]c3cc(F)cc4c3c2CCNC4=O)cc1 here?
**A.** 23.5 µM (active)

**Q.** Which Potency does the source give for CCC(=O)N[C@H]1CC[C@H](C(=O)N(C)c2ccc(-c3nc4ccccc4o3)cc2)C1 here?
**A.** 14.8 µM (active)

**Q.** For CCCS(=O)(=O)Nc1ccc(F)c(C(=O)c2c[nH]c3ncc(Cl)cc23)c1F, which Potency is on record?
**A.** 2.96 µM (active)

**Q.** With CC(C)(C)NCC(O)c1ccc(O)c(CO)c1 (configuration not stated) as the compound, how does the “viability (% of control)” value read?
**A.** 126%

**Q.** Which “viability (% of control)” value does the source give for CNC[C@H](O)c1cccc(O)c1 here?
**A.** 149%

**Q.** With CS(=O)(=O)Oc1ccc2c(NC(N)=O)c(C(=O)c3ccc(Cl)cc3Cl)oc2c1 as the compound, how does the Potency read?
**A.** 5.26 µM (active)

**Q.** For Cn1cnc([N+](=O)[O-])c1Sc1ncnc2nc[nH]c12, which Potency is on record?
**A.** 5.26 µM (active)

**Q.** Which Potency does the source give for CCc1cc(Nc2nccc(-c3c(-c4ccc(OC)c(C(=O)Nc5c(F)cccc5F)c4)nc4ccccn34)n2)c(OC)cc1N1CCC(N2CCN(S(C)(=O)=O)CC2)CC1 here?
**A.** 2.96 µM (active)

Experiment: Quantitative High-Throughput drug screen in 47 multiple myeloma cell lines against the NCATS MIPE library collection: JJN3_DSMZ cell viability assay (AID 1918966; note: nearly all actives have a fitted effect of over 50% in size)
Details: JJN3 myeloma cells viability, CellTiter-Glo ATP, 48 h; series mostly up to 45.8 µM; viability, % of DMSO: at the top concentration
Outline: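 CellTiter-Glo luminescence (ATP) after 48 h compound exposure, 37C/5% CO2; 500 cells/well; MIPE 4.0 approved/investigational drugs pinned in; DMSO = 100%, media only = 0% viability.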

**Q.** With CC[C@H](Nc1ncnc2nc[nH]c12)c1nc2cccc(F)c2c(=O)n1-c1ccccc1 as the compound, how does the Potency read?
**A.** 10.5 µM (active)

**Q.** With Cc1ccc(NC(=O)c2cccc(C(C)(C)C#N)c2)cc1Nc1ccc2ncn(C)c(=O)c2c1 as the compound, how does the Potency read?
**A.** 18.7 µM (active)

**Q.** For CO[C@@H]1[C@H](N(C)C(=O)c2ccccc2)C[C@H]2O[C@]1(C)n1c3ccccc3c3c4c(c5c6ccccc6n2c5c31)C(=O)NC4, which Potency is on record?
**A.** 4.18 µM (active)

**Q.** For COc1cccc2cc(-c3nc(C4CCC(C(=O)O)CC4)n4ncnc(N)c34)[nH]c12 (configuration not stated), which Potency is on record?
**A.** 1.05 µM (active)

**Q.** Which “viability, % of DMSO” value does the source give for CCOc1ccc(Cc2cc([C@@H]3O[C@H](CO)[C@@H](O)[C@H](O)[C@@H]3O)ccc2Cl)cc1 here?
**A.** 133%

**Q.** For COc1ccccc1[C@H](c1cccc2ccccc12)[C@@](C)(C#N)C(=O)N1CCC(c2cccc(C(F)(F)F)c2)CC1, which Potency is on record?
**A.** 6.62 µM (active)

**Q.** For CCCCNc1cc(C(=O)O)cc(S(N)(=O)=O)c1Oc1ccccc1, which “viability, % of DMSO” value is on record?
**A.** 134%

**Q.** For CS(=O)(=O)c1cccc(CNc2nc(Nc3ccc4c(c3)CCC(=O)N4)ncc2C(F)(F)F)c1, which Potency is on record?
**A.** 16.6 µM (active)

**Q.** For COc1ccc(COc2cc3oc(=O)c4cc(C(C)O)ccc4c3cc2OC)cc1 (configuration not stated), which Potency is on record?
**A.** 26.4 µM (active)

**Q.** Which Potency does the source give for O=C1CCCC2=C1C(c1[nH]ncc1Cl)N=C(Nc1nc3ccccc3o1)N2 (configuration not stated) here?
**A.** 5.26 µM (active)

**Q.** With N#CC[C@H](C1CCCC1)n1cc(-c2ncnc3[nH]ccc23)cn1 as the compound, how does the Potency read?
**A.** 5.26 µM (active)

**Q.** Which Potency does the source give for Nc1nc2ccc(OC(F)(F)F)cc2s1 here?
**A.** 16.6 µM (active)

**Q.** For COc1cc2nccc(Oc3ccc(NC(=O)NC4CC4)c(Cl)c3)c2cc1C(N)=O, which Potency is on record?
**A.** 1.48 µM (active)

**Q.** Which Potency does the source give for COc1ccc(-c2ccc3c(N4CCOC[C@H]4C)nc(N4CCOC[C@H]4C)nc3n2)cc1CO here?
**A.** 0.0132 µM (active)

**Q.** For Cc1cc2c(C(C)C)c(O)c(O)c(C=O)c2c(O)c1-c1c(C)cc2c(C(C)C)c(O)c(O)c(C=O)c2c1O, which Potency is on record?
**A.** 18.7 µM (active)

**Q.** With COc1ccccc1-c1cccc(-c2c(O)c3cc(C#N)c(Cl)cc3[nH]c2=O)c1 as the compound, how does the “viability, % of DMSO” value read?
**A.** 125% [at 92.2 µM]

**Q.** For COc1c(Cl)cc2c([nH]c3cnccc32)c1NC(=O)c1cccnc1C, which Potency is on record?
**A.** 18.7 µM (active)

**Q.** Which “viability, % of DMSO” value does the source give for CNCc1ccc(-c2[nH]c3cc(F)cc4c3c2CCNC4=O)cc1 here?
**A.** 99.2%
